# Measured values: PubChem BioAssay AID1159580 (chemical genetic matrix, 2015)
# “And” between values parts separate entries of the source, which are not always exact repeats. Equal entries are not always repeated. Out of some 5,500 compounds screened, about 2,000 (36%) were called active. Another 18% or so got no clear call; they are omitted. Some of the results follow. A number with no mark means an inactive call. Rule as the data show it: active = normalized growth mostly below about 0.91 (no sharp cut-off); inconclusive = no clear call, values can overlap the other calls; inactive = mostly above about 0.92.
# Test: chemical genetic growth profiling, strain panel (AID 1159580);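 also: tested at 20 µM; growth read once vehicle control cultures reached saturation at 30 °C; 1 = growth at the plate median or of vehicle wells; lower values mean less growth of the strain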
# Conditions: S. cerevisiae deletion strains, growth OD
compound,measurement,setting,value
NC(CO)C(=O)NNCc1ccc(O)c(O)c1O (configuration not stated),normalized growth,"locus YAL013W, strain DEP1, active compounds read low",0.941
same,normalized growth,"locus YAL021C, strain ccr4, active compounds read low",0.96
same,normalized growth,"locus YAL026C, strain drs2, active compounds read low",0.977
same,normalized growth,"locus YAL030W, strain snc1, active compounds read low",0.986
same,normalized growth,"locus YAL040C, strain CLN3, active compounds read low",0.967
same,normalized growth,"locus YBL061C, strain skt5, active compounds read low",0.999
same,normalized growth,"locus YBR009C, strain hhf1, active compounds read low",0.971
same,normalized growth,"locus YBR021W, strain FUR4, active compounds read low",1.02
same,normalized growth,"locus YBR023C, strain chs3, active compounds read low",0.984
same,normalized growth,"locus YBR171W, strain sec66, active compounds read low",0.996
same,normalized growth,"locus YBR229C, strain ROT2, active compounds read low",1.02
same,normalized growth,"locus YBR231C, strain swc5, active compounds read low",1
same,normalized growth,"locus YBR279W, strain paf1, active compounds read low",0.97
same,normalized growth,"locus YCL011C, strain gbp2, active compounds read low",0.946
same,normalized growth,"locus YCL016C, strain dcc1, active compounds read low",0.977
same,normalized growth,"locus YCL029C, strain bik1, active compounds read low",0.997
same,normalized growth,"locus YCL069W, strain vba3, active compounds read low",0.968
same,normalized growth,"locus YCR088W, strain abp1, active compounds read low",1
same,normalized growth,"locus YDL005C, strain med2, active compounds read low",1.01
same,normalized growth,"locus YDL035C, strain GPR1, active compounds read low",1.02
same,normalized growth,"locus YDL040C, strain nat1, active compounds read low",1.01
same,normalized growth,"locus YDL074C, strain BRE1, active compounds read low",0.98
same,normalized growth,"locus YDL101C, strain DUN1, active compounds read low",0.99
same,normalized growth,"locus YDL185W, strain tfp1, active compounds read low",1
same,normalized growth,"locus YDL192W, strain arf1, active compounds read low",0.998
same,normalized growth,"locus YDR001C, strain nth1, active compounds read low",0.982
same,normalized growth,"locus YDR069C, strain doa4, active compounds read low",0.966
same,normalized growth,"locus YDR101C, strain arx1, active compounds read low",0.971
same,normalized growth,"locus YDR137W, strain rgp1, active compounds read low",0.91
same,normalized growth,"locus YDR150W, strain NUM1, active compounds read low",1.03
same,normalized growth,"locus YDR159W, strain sac3, active compounds read low",1.02
same,normalized growth,"locus YDR162C, strain NBP2, active compounds read low",1.02
same,normalized growth,"locus YDR195W, strain ref2",1.03
same,normalized growth,"locus YDR297W, strain sur2, active compounds read low",0.994
same,normalized growth,"locus YDR318W, strain mcm21, active compounds read low",1
same,normalized growth,"locus YDR334W, strain swr1, active compounds read low",0.982
same,normalized growth,"locus YDR335W, strain msn5, active compounds read low",0.995
same,normalized growth,"locus YDR363W, strain ESC2, active compounds read low",0.968
same,normalized growth,"locus YDR388W, active compounds read low",0.99
same,normalized growth,"locus YDR392W, strain spt3, active compounds read low",1.03
same,normalized growth,"locus YDR502C, strain sam2, active compounds read low",0.988
same,normalized growth,"locus YEL003W, strain gim4, active compounds read low",0.981
same,normalized growth,"locus YEL037C, strain rad23, active compounds read low",0.98
same,normalized growth,"locus YEL061C, strain CIN8 (second series), active compounds read low",0.981
same,normalized growth,"locus YEL061C, strain CIN8, active compounds read low",1.01
same,normalized growth,"locus YER002W, strain NOP16, active compounds read low",1
same,normalized growth,"locus YER015W, strain faa2, active compounds read low",0.947
same,normalized growth,"locus YER016W, strain bim1, active compounds read low",0.994
same,normalized growth,"locus YER110C, active compounds read low",0.984
same,normalized growth,"locus YER111C, strain swi4, active compounds read low",0.966
same,normalized growth,"locus YER155C, strain BEM2 (second series), active compounds read low",1.08
same,normalized growth,"locus YER155C, strain BEM2, active compounds read low",1
same,normalized growth,"locus YER167W, strain BCK2, active compounds read low",1.02
same,normalized growth,"locus YFR010W, strain ubp6, active compounds read low",0.989
same,normalized growth,"locus YGL078C, strain dbp3, active compounds read low",0.993
same,normalized growth,"locus YGL086W, strain mad1, active compounds read low",0.993
same,normalized growth,"locus YGL167C, strain pmr1, active compounds read low",0.996
same,normalized growth,"locus YGL173C, strain kem1, active compounds read low",1.01
same,normalized growth,"locus YGL227W, strain vid30, active compounds read low",1.01
same,normalized growth,"locus YGL240W, strain doc1, active compounds read low",1.06
same,normalized growth,"locus YGL248W, strain PDE1, active compounds read low",1.01
same,normalized growth,"locus YGL253W, strain hxk2, active compounds read low",0.958
same,normalized growth,"locus YGR078C, strain PAC10, active compounds read low",0.995
same,normalized growth,"locus YGR135W, strain pre9, active compounds read low",0.994
same,normalized growth,"locus YGR229C, strain SMI1, active compounds read low",0.775 (active)
same,normalized growth,"locus YGR252W, strain gcn5, active compounds read low",0.986
same,normalized growth,"locus YHR013C, strain ard1, active compounds read low",0.987
same,normalized growth,"locus YHR027C, strain rpn1, active compounds read low",0.911 (active)
same,normalized growth,"locus YHR030C, strain SLT2, active compounds read low",1.02 and 1.05
same,normalized growth,"locus YHR079C, strain IRE1 (second series), active compounds read low",1
same,normalized growth,"locus YHR079C, strain IRE1, active compounds read low",1.06
same,normalized growth,"locus YHR094C, strain hxt1, active compounds read low",1.01
same,normalized growth,"locus YHR129C, strain ARP1, active compounds read low",1.01
same,normalized growth,"locus YHR142W, strain chs7, active compounds read low",0.964
same,normalized growth,"locus YHR200W, strain rpn10, active compounds read low",0.986
same,normalized growth,"locus YIL066C, strain RNR3, active compounds read low",1.03
same,normalized growth,"locus YIL073C, strain SPO22, active compounds read low",0.985
same,normalized growth,"locus YIL125W, strain kgd1, active compounds read low",0.995
same,normalized growth,"locus YIR030C, strain dcg1, active compounds read low",0.984
same,normalized growth,"locus YJL092W, strain hpr5, active compounds read low",0.996
same,normalized growth,"locus YJL095W, strain BCK1 (second series), active compounds read low",1
same,normalized growth,"locus YJL095W, strain BCK1, active compounds read low",1.01 and 1.05
same,normalized growth,"locus YJL115W, strain asf1, active compounds read low",1
same,normalized growth,"locus YJL129C, strain trk1, active compounds read low",1.06
same,normalized growth,"locus YJL134W, strain LCB3, active compounds read low",1.01
same,normalized growth,"locus YJL154C, strain vps35, active compounds read low",0.993
same,normalized growth,"locus YJL164C, strain tpk1, active compounds read low",0.953
same,normalized growth,"locus YJL166W, strain qcr8, active compounds read low",1.02
same,normalized growth,"locus YJL168C, strain set2, active compounds read low",1
same,normalized growth,"locus YJL187C, strain SWE1 (second series), active compounds read low",0.988
same,normalized growth,"locus YJL187C, strain SWE1, active compounds read low",0.983
same,normalized growth,"locus YJR043C, strain POL32, active compounds read low",1.02
